Records with an inconclusive call do not appear. Active and inactive are the calls of the source. Calls come from the whole dose curve; as a rule, active = well fitted curve in the direction sought with a large enough effect; inconclusive = small, poorly fitted or top-dose-only effect, or another doubt; inactive = no such curve, though single readings can be large; an effect the other way counts as inactive or inconclusive.
Legend:
[1] = qHTS of pediatric cancer cell lines to identify multiple opportunities for drug repurposing: Primary screen for NB-EBc1 cells (AID 1347095)
In short: (§1)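 Plated cells (500-1,000 per well, growth media) were allowed to settle for 5 hours, treated with compound dilutions for 48 hours, then lysed with CellTiter-Glo for 15 min at room temperature before luminescence reading.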

[2] = qHTS of pediatric cancer cell lines to identify multiple opportunities for drug repurposing: Primary screen for U-2 OS cells (AID 1347096); note: nearly all actives have a fitted effect of over 50% in size
In short: (§2)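 Cells (500-1,000/well) rested 5 h, then received compounds for 48 h; metabolically active cells were measured by CellTiter-Glo luminescence. Final concentrations spanned up to 46 µM (MIPE, 11-point) or 0.59 nM-46 µM (NPC, 8-point) in primary screens, 11-point in follow-ups.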

[3] = qHTS of pediatric cancer cell lines to identify multiple opportunities for drug repurposing: Primary screen for Saos-2 cells (AID 1347097); note: nearly all actives have a fitted effect of over 40% in size
In short: as §1

[4] = qHTS of pediatric cancer cell lines to identify multiple opportunities for drug repurposing: Primary screen for SK-N-SH cells (AID 1347098);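 note: DMSO served as neutral control and bortezomib at 2.3 µM as positive control; nearly all actives have a fitted effect of over 65% in size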
In short: as §2

[5] = qHTS of pediatric cancer cell lines to identify multiple opportunities for drug repurposing: Primary screen for LAN-5 cells (AID 1347100)
In short: as §2

[6] = qHTS of pediatric cancer cell lines to identify multiple opportunities for drug repurposing: Primary screen for BT-12 cells (AID 1347101); note: nearly all actives have a fitted effect of over 25% in size
In short: as §2

[7] = qHTS of pediatric cancer cell lines to identify multiple opportunities for drug repurposing: Primary screen for Rh18 cells (AID 1347102); note: nearly all actives have a fitted effect of over 65% in size
In short: as §2

[8] = qHTS of pediatric cancer cell lines to identify multiple opportunities for drug repurposing: Primary screen for OHS-50 cells (AID 1347103); note: nearly all actives have a fitted effect of over 40% in size
In short: as §2

[9] = qHTS of pediatric cancer cell lines to identify multiple opportunities for drug repurposing: Primary screen for MG 63 (6-TG R) cells (AID 1347105); note: nearly all actives have a fitted effect of over 50% in size
In short: as §1

[10] = qHTS of pediatric cancer cell lines to identify multiple opportunities for drug repurposing: Primary screen for control Hh wild type fibroblast cells (AID 1347106);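 note: series mostly up to about 46 µM; a drop in luminescence marks cytotoxicity and a rise apparent proliferation; nearly all actives have a fitted effect of over 55% in size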
In short: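 Viability after 48 h compound treatment at 37C, 500-1,000 cells/well, read as ATP luminescence with CellTiter-Glo. Primary screens used 11-point (MIPE, 0.78 nM-46 µM) or 8-point (NPC, 0.59 nM-46 µM) final concentrations; follow-up screens used 11-point dilutions.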

[11] = qHTS of pediatric cancer cell lines to identify multiple opportunities for drug repurposing: Primary screen for Rh30 cells (AID 1347107); note: series mostly up to about 46 µM; nearly all actives have a fitted effect of over 75% in size
In short: as §2

[12] = qHTS of pediatric cancer cell lines to identify multiple opportunities for drug repurposing: Primary screen for Rh41 cells (AID 1347108);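 note: series mostly up to about 46 µM; luminescence drop marks cytotoxic hits; nearly all actives have a fitted effect of over 70% in size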
In short: as §1

[13] = qHTS of pediatric cancer cell lines to identify multiple opportunities for drug repurposing: Primary screen for RD cells (AID 1347104); note: nearly all actives have a fitted effect of over 55% in size
In short: as §1

[14] = qHTS of pediatric cancer cell lines to identify multiple opportunities for drug repurposing: Primary screen for NB1643 cells (AID 1347099); note: nearly all actives have a fitted effect of over 50% in size
In short: as §1

Measured: Potency

C[N+](C)(C)CCOC(=O)CCC(=O)OCC[N+](C)(C)C
not listed: [13] | [14]
inactive: all other assays above

C[C@]12CCC(=O)C=C1CC[C@@H]1[C@@H]2CC[C@@]2(C)[C@H]1CC[C@]2(O)C(=O)CO
not listed: [8] | [11] | [14]
inactive: all other assays above

CCn1cc(C(=O)O)c(=O)c2cc3c(cc21)OCO3
not listed: [9] | [14]
inactive: all other assays above

CN(C)C(=O)Oc1ccc[n+](C)c1
not listed: [9] | [11] | [14]
inactive: all other assays above

COc1ccc(CCN(C)CCCC(C#N)(c2cc(OC)c(OC)c(OC)c2)C(C)C)cc1OC (stereo not given)
not listed: [6] | [8] | [9] | [11] | [12]
inactive: all other assays above

C[C@H](CS)C(=O)N1CCC[C@H]1C(=O)O
not listed: [6] | [8] | [11] | [13]
inactive: all other assays above

CN(C)CC[C@@H](c1ccc(Br)cc1)c1ccccn1
not listed: [6] | [8] | [10]
inactive: all other assays above

CC(C)[N+](C)(CCOC(=O)C1c2ccccc2Oc2ccccc21)C(C)C
not listed: [6] | [8] | [10] | [13]
inactive: all other assays above

CCN1CCC[C@H]1CNC(=O)c1c(O)c(Cl)cc(Cl)c1OC
not listed: [6] | [8] | [9] | [10]
inactive: all other assays above

CCN(Cc1ccncc1)C(=O)C(CO)c1ccccc1 (stereo not given)
not listed: [9] | [10] | [14]
inactive: all other assays above

CCCCOCCOCCOCc1cc2c(cc1CCC)OCO2
not listed: [6] | [8] | [10]
inactive: all other assays above

CC(C)NNC(=O)c1ccncc1
not listed: [6] | [8] | [9] | [13]
inactive: all other assays above

CNCCC(Oc1ccccc1OC)c1ccccc1 (stereo not given)
not listed: [6] | [8] | [11]
inactive: all other assays above

C=CCc1ccccc1OCC(O)CNC(C)C (stereo not given)
not listed: [6] | [9] | [10] | [11] | [13]
inactive: all other assays above

CC(=O)OC(C)C[N+](C)(C)C (stereo not given)
not listed: [6] | [8] | [9] | [10]
inactive: all other assays above

Brc1c(NC2=NCCN2)ccc2nccnc12
not listed: [6] | [8] | [13]
inactive: all other assays above

CCN(CC)CC(=O)Nc1c(C)cccc1C
not listed: [9] | [10] | [13] | [14]
inactive: all other assays above

FC(F)(F)c1ccccc1-n1ccnc1
not listed: [4] | [8]
inactive: all other assays above

CCN(CC)CCNC(=O)c1cc(S(C)(=O)=O)ccc1OC
not listed: [6] | [9] | [11] | [14]
inactive: all other assays above

Nc1c2c(nc3ccccc13)CCCC2O (stereo not given)
not listed: [6] | [8] | [9] | [11] | [14]
inactive: all other assays above

Cc1nc2ccccn2c(=O)c1CCN1CCC(C(=O)c2ccc(F)cc2)CC1
not listed: [3] | [6] | [8] | [11]
inactive: all other assays above

Reference: PubChem BioAssay (NCATS)
